The record followed here is PubChem BioAssay (NCATS).

The structures appear in SMILES notation. Values joined by “and” are separate entries in the source; they are usually repeats but may differ in a detail not shown here. Identical values can stand only once. Inconclusive results are not listed. Unmarked numbers belong to inactive results. Active and inactive are the calls of the source. Calls follow the shape of the dose curve; as a rule, active = well fitted inhibition curve with a large enough effect; inconclusive = small, poorly fitted or top-dose-only effect; inactive = flat fitted curve, though single readings scatter.
% is scaled to controls: 0 for no effect and ±100 for the full control effect; potency is read from the fitted curve at half-maximal effect.

The subject of the assay is KB-3-1. As to the kind of experiment: Cytotoxic Profiling of Annotated Libraries Using Quantitative High-Throughput Screening (AID 1296008). Also: nearly all actives have a fitted effect of over 60% in size. The conditions noted are these: Five cell lines viability, CellTiter-Glo ATP luminescence, 48-72 h; max response: hits give low values. In outline:
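Cytotoxicity was measured as CellTiter-Glo ATP luminescence, read after 10 min at room temperature. Compound treatment of the cells lasted 48 or 72 hr at 37 degrees Celsius in a qHTS format.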
A general note: ATP-based viability assays read luminescence as a measure of living cells.
Take `CNC[C@@H]1CC[C@@H](N)[C@@H](O[C@H]2[C@H](O)[C@@H](O[C@H]3OC[C@](C)(O)[C@H](NC)[C@H]3O)[C@H](N)C[C@@H]2N)O1`: the max response was -26.6%.
Same read-out and setting: the same measure for `O=P(O)(O)OC(CO)CO`: 1.53%; for `O=C(c1ccccc1)c1c(O)cc(O)cc1O[C@@H]1O[C@H](CO)[C@@H](O)[C@H](O)[C@H]1O`: 2.63%.
The same measure, in the same setting: as for `CC[C@H]1OC(=O)[C@H](C)[C@@H](O[C@H]2C[C@@](C)(OC)[C@@H](O)[C@H](C)O2)[C@H](C)[C@@H](O[C@@H]2O[C@H](C)C[C@H](N(C)C)[C@H]2O)[C@](C)(O)C[C@@H](C)[C@@H]2N[C@@H](COCCOC)O[C@@H]([C@H]2C)[C@]1(C)O`, the figure is -15.7%.
Still for that read-out and setting: as for `CC#CCC(C)[C@H](O)/C=C/[C@@H]1[C@H]2c3cccc(CCCC(=O)O)c3O[C@H]2C[C@H]1O` (stereo not given in full), the figure is -28.3%; as for `O=C(CCCN1CCC(n2c(=S)[nH]c3ccccc32)CC1)c1ccc(F)cc1`, 8.28%; as for `O=P(O)(O)OC(Cn1cncn1)(Cn1cncn1)c1ccc(F)cc1F`, -21.6%.
As to `CC(C)c1cccc(C(C)C)c1NC(=O)Nc1ccc(Sc2ccc([N+](=O)[O-])cc2)cc1`, the Potency is 10.3 µM (active).
Consider `C[C@H]1C[C@@H]2[C@H]([C@@H](O)C[C@@]3(C)[C@H]2CC[C@]3(O)C(=O)COC(=O)CCC(=O)O)[C@@]2(C)C=CC(=O)C=C12`, for which the max response was -6.8%.
On the same count and under the same terms, the same measure for `CN(C(=O)CO)c1c(I)c(C(=O)NCC(O)CO)c(I)c(C(=O)NCC(O)CO)c1I` (stereo not given): 5.16%; for `NCCCC[C@H](NC(=O)[C@@H]1CCCN1C(=O)[C@@H]1CSSC[C@H](N)C(=O)N[C@@H](Cc2ccc(O)cc2)C(=O)N[C@@H](Cc2ccccc2)C(=O)N[C@@H](CCC(N)=O)C(=O)N[C@@H](CC(N)=O)C(=O)N1)C(=O)NCC(N)=O`: 0.366% and -14.6%; for `O=S(O)CNc1ccc(S(=O)(=O)c2ccc(NCS(=O)O)cc2)cc1`: -17.8%.
`CC(=O)N[C@@H](C=O)[C@H](O)[C@H](O)[C@@H](O)CO`: the max response is 5.53% and 4.97%.
Still for that read-out and setting: the same measure for `CCCC(=O)O[C@]1(C(=O)COC(=O)CC)[C@@H](C)C[C@H]2[C@@H]3CCC4=CC(=O)C=C[C@]4(C)[C@@]3(F)[C@@H](O)C[C@@]21C`: -7.8%; for `CC(=O)O[C@H]1CC[C@@]2(C)C(=CC[C@H]3[C@@H]4CC[C@H](C(C)=O)[C@@]4(C)CC[C@@H]32)C1`: 2.35%; for `CC1(C)S[C@@H]2[C@H](NC(=O)C(C(=O)Oc3ccc4c(c3)CCC4)c3ccccc3)C(=O)N2[C@H]1C(=O)O` (stereo not given in full): 21.3%.
Same read-out and setting: as for `O=C[C@H](O)[C@@H](O)[C@H](O[C@H]1O[C@H](CO)[C@@H](O[C@H]2O[C@H](CO)[C@@H](O)[C@H](O)[C@H]2O)[C@H](O)[C@H]1O)[C@H](O)CO`, the figure is -9.17%; as for `O=C(Nc1ccc(/C=C/c2ccc(NC(=O)c3cc(S(=O)(=O)O)c4cccnc4c3O)cc2S(=O)(=O)O)c(S(=O)(=O)O)c1)c1cc(S(=O)(=O)O)c2cccnc2c1O`, 0.4%; as for `C[C@H](CSC(=O)c1ccccc1)C(=O)N1C[C@@H](Sc2ccccc2)C[C@H]1C(=O)O`, -1.05%.
The same measure, in the same setting: as for `C[C@H](/C=C/[C@H](C)C(C)(C)O)[C@H]1CC[C@H]2/C(=C/C=C3C[C@@H](O)C[C@H](O)C3)CCC[C@]12C`, the figure is 23%; as for `C=C1CC2C3CCC4=CC(=O)C=C[C@]4(C)[C@@]3(F)[C@@H](O)C[C@]2(C)[C@@]1(O)C(=O)COC(C)=O` (stereo not given in full), 3%.
As for `CC1=C(C(=O)OCCN(Cc2ccccc2)c2ccccc2)C(c2cccc([N+](=O)[O-])c2)C(P2(=O)OCC(C)(C)CO2)=C(C)N1` (stereo not given), the max response was 26.8%.
For the molecule `CCOC(=O)c1csc(Nc2ccc(Cl)cc2)n1`, the max response was -19%.
Still for that read-out and setting: as for `C/C=C(/CC[C@@H](C)[C@H]1CC[C@H]2C3=CC[C@H]4[C@H](C)[C@@H](O)CC[C@]4(C)[C@H]3CC[C@]12C)C(C)C`, the figure is -22.1%; as for `OCC(O)COc1ccc(Cl)cc1` (stereo not given), -9.74%.
As for `CC(CC(c1ccccc1)c1ccccc1)NC(C)(C)C` (stereo not given), the max response was -0.893%.
On the same count and under the same terms, the same measure for `C=C1C(=O)O[C@@H]2[C@H]3C(C)=CC(=O)C3=C(C)[C@@H](OC(=O)/C(C)=C\C)[C@H](O)[C@@H]12`: 5.28%.
Still for that read-out and setting: the same measure for `CC(CN(C)C)CN1c2ccccc2S(=O)(=O)c2ccccc21` (stereo not given): 23.6%.
For the molecule `CCCCOC(=O)C(=O)Nc1cccc(-c2nn[nH]n2)c1`, the max response was -17%.
Same read-out and setting: the same measure for `COC(C)=O`: -9.47%; for `CCCC1([C@H](O)C/C=C/[C@H]2[C@H](O)CC(=O)[C@@H]2CCCCCCC(=O)OC)CCC1`: -18.2%; for `COc1ccc(C(=O)Nc2ccccc2CCC2CCCCN2C)cc1` (stereo not given): -11.1%.
Same read-out and setting: the same measure for `O=C(Nc1nnc(-c2ccc3c(c2)OCCO3)o1)C1CCCCC1`: 6.45%; for `CCC(CN)CC(C)CCNCC(O)CNCC(C)CC(CC)CN` (stereo not given): -5.63%.
Still for that read-out and setting: as for `CCN1CCCC1CNC(=O)c1cc(S(=O)(=O)CC)ccc1OC` (stereo not given), the figure is -13.4% and -13.1%; as for `CC(C)(S)C(=O)N[C@@H](CS)C(=O)O`, -0.209% and -15.2%; as for `O=C1O[C@@H]2[C@@H](O)[C@H](O)O[C@@H]2[C@H]1O`, -9.13%.
As for `C[C@@H]1C[C@H]2C3C[C@H](F)C4=CC(=O)C=CC4(C)[C@@]3(F)[C@@H](O)CC2(C)[C@@]1(O)C(=O)COC(=O)C(C)(C)C` (stereo not given in full), the max response was 27.2%.
For `CCC(C)C(C(=O)OCC[N+](C)(CC)CC)c1ccccc1` (stereo not given), the max response is -5.4%.
Same read-out and setting: as for `CS(=O)(=O)Nc1cc2occ(NC=O)c(=O)c2cc1Oc1ccccc1`, the figure is 1.81%.
